# Experimental data: the supplement of paper PMC6555819
# How the values were obtained:
# Assay in all cases: PBM binding z-score (relative to random genomic background probes); higher = stronger binding; sequences stand for … in GC…GCGATTGACAGCGTAGAATGAAGG
# [1] = test system: PPARg:RXRa DBDmut IVT, anti-RXR (DBD mutation: RXRa K156A/R161A, NR concentration 270 nM, RXRa partner concentration 90 nM)
# Method in brief: (§1)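 Custom Agilent 4×180K protein-binding microarrays carried double-stranded probes. Their 34-nt variable regions held direct-repeat seeds, single-nucleotide variants, half-site ablations and random human genomic background sequences. Arrays were incubated 1 h with ligand-free nuclear receptor dimers in PBS pH 7.4, 2% milk, 0.02% Triton X-100, 1 mM DTT, 0.2 mg/mL BSA and 0.4 mg/ml salmon testes DNA. Antibodies against each partner (one per run) detected binding, and scanned fluorescence was regression-normalized. Binding z-scores use random background probes as reference.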
# [2] = test system: PPARg:RXRa IVT, anti-PPARg (NR concentration 270 nM, RXRa partner concentration 90 nM)
# Method in brief: as §1
# [3] = test system: PPARg DBDmut:RXRa IVT, anti-PPARg (DBD mutation: PPARg1 K132A/R137A, NR concentration 270 nM, RXRa partner concentration 90 nM)
# Method in brief: as §1
# [4] = test system: PPARg DBDmut IVT, anti-PPARg (DBD mutation: PPARg1 K132A/R137A, NR concentration 270 nM)
# Method in brief: as §1
# [5] = test system: PPARg homodimer (NR concentration 180 nM)
# Method in brief: as §1
# [6] = test system: PXR:RXRa (NR concentration 270 nM, RXRa partner concentration 90 nM)
# Method in brief: as §1
# [7] = test system: PXR homodimer (NR concentration 270 nM)
# Method in brief: as §1
# [8] = test system: RARa:RXR (NR concentration 270 nM, RXRa partner concentration 90 nM)
# Method in brief: as §1
# [9] = test system: RARa homodimer (NR concentration 270 nM)
# Method in brief: as §1
# [10] = test system: RARb:RXRa (NR concentration 270 nM, RXRa partner concentration 90 nM)
# Method in brief: as §1
# [11] = test system: RARb homodimer (NR concentration 270 nM)
# Method in brief: as §1
# [12] = test system: RARg:RXRa (NR concentration 270 nM, RXRa partner concentration 90 nM)
# Method in brief: as §1
# [13] = test system: RARg homodimer (NR concentration 270 nM)
# Method in brief: as §1
# [14] = test system: RXRa DBDmut IVT, anti-RXR (DBD mutation: RXRa K156A/R161A, NR concentration 90 nM)
# Method in brief: as §1
# [15] = test system: RXRa homodimer (NR concentration 180 nM)
# Method in brief: as §1
# [16] = test system: THRa:RXRa (NR concentration 90 nM, RXRa partner concentration 90 nM)
# Method in brief: as §1
# [17] = test system: THRa homodimer (NR concentration 90 nM)
# Method in brief: as §1
# [18] = test system: VDR homodimer (NR concentration 270 nM)
# Method in brief: as §1
Sequence,PBM binding z-score [1],PBM binding z-score [2],PBM binding z-score [3],PBM binding z-score [4],PBM binding z-score [5],PBM binding z-score [6],PBM binding z-score [7],PBM binding z-score [8],PBM binding z-score [9],PBM binding z-score [10],PBM binding z-score [11],PBM binding z-score [12],PBM binding z-score [13],PBM binding z-score [14],PBM binding z-score [15],PBM binding z-score [16],PBM binding z-score [17],PBM binding z-score [18]
CCTAGCAGGGCAGGGTCACTCAAGCATTTCGCTT,0.873,1.78,-1.54,-0.906,1.69,2.92,-0.402,3.98,-0.114,3,3.05,3.61,3.01,0.33,4.08,2.8,0.567,1.75
ACTAGCAGACCAAGTTTGGGTCACTCAAACAAAG,-0.311,0.415,-0.191,-0.505,-0.222,0.6,-0.393,1.12,-0.119,0.992,1.57,0.911,0.702,-0.0274,0.79,1.98,0.78,0.00842
CCGACTGGGGAAGAAAGGTTACCATACCATCCGG,-0.325,0.33,-0.996,-0.95,0.579,0.747,-0.0818,1.3,0.0486,1.23,1.97,0.982,0.848,-0.897,1.49,1.09,-0.21,-0.0513
CTACCAAGATGAACAAGGTCGTTGATTACTATTC,0.459,0.305,0.173,0.136,0.792,1.53,1.73,1.45,1.7,0.656,1.24,0.579,0.551,1.52,0.837,1.77,1.54,2.53
ACTAGCAGGCCAAGTTTGCGTCACTCAAACAAAG,0.769,0.225,0.102,-0.27,-0.265,-0.294,-0.479,-0.264,-0.243,0.486,0.00722,-0.201,-0.0389,0.079,-0.299,-0.253,-0.635,0.0311
ACTCGGAGGACAAAGGTCAGATCTACGCCAGTGA,0.776,3.13,0.263,-0.358,2.46,3.86,0.325,4.45,1.42,4.33,4.47,5.88,5.52,1.38,4.78,3.36,0.695,1.27
GCTAGCAGGCCGTTTGGGTCACTCAATGACGGGC,-0.553,-0.27,-1.62,-1.46,-0.598,0.292,-0.556,0.575,-1.38,1.14,1.43,0.678,0.649,-0.318,0.67,1.61,0.166,0.089
TAGCCTATGTCATGGGCCAGTATACCACGCGAAC,-0.759,0.165,-0.733,0.201,-0.377,-0.487,-0.151,0.249,-0.171,0.192,0.149,0.192,0.474,-0.981,0.178,-0.349,-0.74,-0.627
CCAGACAGGTGAAGGGTAACTCAGTCTGGTACGC,0.998,1.9,-0.966,-0.622,0.674,-0.0608,-0.0922,0.0219,-0.195,1.04,0.722,0.492,0.626,-0.69,0.751,0.21,-0.441,-0.55
TCTAGCAGGCCAGAGGGTCGCTCAAGAGGTACGG,0.74,-0.213,-1.68,-1.41,-0.918,-0.366,-0.896,-0.208,-1.48,0.463,0.452,0.125,0.0431,-0.342,0.375,-0.276,-1.24,-0.526
GCTAGCAGGCCATTAGGGTCACTCAATGACGGGC,1.02,1.61,-0.521,-1.36,0.4,2.86,1.38,2.85,-0.0554,2.42,2.83,2.53,2.08,0.0923,2.42,3.37,2.03,1.91
CCAGACAGGTGAAAGGCAACTCAGTCTGGTACGC,0.767,1.08,0.0608,-0.556,0.466,-0.0216,-0.296,0.0824,0.0834,0.639,0.304,0.225,0.332,-0.268,0.712,0.000923,-0.701,0.202
ATATGTAGGTTACATCCGGGTGATTCAGGCTATG,6.76,7.32,2.76,2.26,1.49,0.723,0.414,0.999,0.428,1.05,0.887,1.19,1.11,0.378,1.27,2.07,0.9,0.101
CTACCAAGGTGAACAAAGTCGTTGATTACTATTC,2.31,2.45,0.74,0.992,0.58,0.262,0.0608,0.544,0.222,1.42,0.608,0.623,0.808,0.695,0.378,1.69,0.927,0.24
ATATGTCGGTTATCGGGTCATTCAGTTTGCGCAT,3.75,4.28,1.98,2.05,2.12,3.32,7.06,3.02,0.924,2.11,2.64,2.72,2.04,1.42,2.51,3.14,2.54,3.21
